Bioassay records (PubChem BioAssay)
Rows were chosen to be rich in hits. Some 10% of all compounds tested hit in one or more screens of this group.
CtBP-E1A inh = blocks the CtBP interaction with E1A. AlphaScreen GST-E1A/His-CtBP binding, 1536-well; active compounds read low. activity change, % (no concentration beside the values). AID 651724. 0.49% of 340,000 active; in the data active = activity change below about -65%; inconclusive = mostly about -30% to -63%
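Steps: dispense buffer (Tris pH 8.0, NaCl 300 mM, TCEP 1 mM, BSA, Tween 20); add 5X protein mix (GST-E1A, His-CtBP, 125 nM each); pin 23 nL compound; 2 h at 37 °C, dark; add 5X beads (50 ug/mL); 1 h; read.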
JMJD2A Tudor = JMJD2A Tudor domain (human) inhibition | O75164 | AlphaScreen JMJD2A-Tudor / H3K4me3 peptide binding | Potency, µM (doses to about 114 µM), hits mostly inhibitors | 4.4% of 390,000 active | AID 504339; also: nearly all actives have a fitted effect of over 50% in size
G9a inh = inhibitors of human histone lysine methyltransferase G9a | Q96KQ7 | G9a H3K9 monomethylation, AlphaScreen, 2 h | Potency, µM (highest dose often 102 µM), most hits filed as inhibitors | 8.8% of 350,000 active; also: nearly all actives have a fitted effect of over 75% in size
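G9a (20 nM) was preincubated 15 min with compound, then reacted 2 h at room temperature with 500 nM biotin-H3K9 peptide and 20 µM SAM. Monomethyl-H3K9 detected by AlphaScreen using anti-H3K9me1 antibody.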
BAZ2B inh = blocks human BAZ2B. 4.4% of 360,000 active. Potency, µM (highest dose often 114 µM), actives largely listed as inhibitors. AlphaScreen BAZ2B-H3K14Ac peptide displacement; also: nearly all actives have a fitted effect of over 60% in size
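Protein-peptide AlphaScreen: BAZ2B 50 nM, b-H3K14Ac 50 nM, 1x PBS pH 7.4 + 0.01% Tween-20. Preincubation 30 min RT; cpd 30 min RT (top 110 uM); beads 20 min RT, light-protected.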
HP1b binding inh = blocks HP1-beta chromodomain binding to methylated histone tails; 0.56% of 390,000 active; Potency, µM (titrated, usually from 114 µM), actives largely listed as inhibitors; AID 540317; AlphaScreen HP1-beta / biotin-H3K9me3 peptide binding; also: nearly all actives have a fitted effect of over 70% in size
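Compound inhibition of the preformed complex between 50 nM HP1-beta and 50 nM biotinylated H3K9me3 peptide was read by AlphaScreen. Buffer was PBS pH 7.4 with 0.01% Tween-20. Incubations ran 30 min at room temperature, with 10 ug/mL donor/acceptor beads.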
Six1-Eya2 blk = Six1/Eya2 interaction inhibition. AlphaScreen GST-Six1/His-Eya2 binding, biochemical; active compounds read low. activity change, % (test concentration not listed). 0.56% of 360,000 active. AID 651725; in the data active = activity change below about -65%; inconclusive = mostly about -30% to -63%
Target sequence (O00167 whole entry, looked up): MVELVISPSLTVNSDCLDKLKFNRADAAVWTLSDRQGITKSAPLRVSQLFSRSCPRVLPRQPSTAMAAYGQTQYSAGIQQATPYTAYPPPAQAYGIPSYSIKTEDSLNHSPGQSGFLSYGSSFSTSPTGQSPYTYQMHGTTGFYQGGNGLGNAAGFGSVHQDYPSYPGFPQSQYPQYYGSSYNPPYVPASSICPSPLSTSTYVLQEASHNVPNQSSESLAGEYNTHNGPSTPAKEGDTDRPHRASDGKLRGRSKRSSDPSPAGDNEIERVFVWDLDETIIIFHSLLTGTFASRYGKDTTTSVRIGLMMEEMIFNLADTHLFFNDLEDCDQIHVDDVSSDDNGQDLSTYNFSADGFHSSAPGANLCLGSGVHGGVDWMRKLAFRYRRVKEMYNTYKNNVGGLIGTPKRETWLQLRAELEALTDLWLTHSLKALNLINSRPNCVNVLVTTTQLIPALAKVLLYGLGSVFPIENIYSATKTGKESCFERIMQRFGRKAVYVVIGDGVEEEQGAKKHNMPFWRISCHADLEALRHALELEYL
Target sequence (Q15475 whole entry, looked up): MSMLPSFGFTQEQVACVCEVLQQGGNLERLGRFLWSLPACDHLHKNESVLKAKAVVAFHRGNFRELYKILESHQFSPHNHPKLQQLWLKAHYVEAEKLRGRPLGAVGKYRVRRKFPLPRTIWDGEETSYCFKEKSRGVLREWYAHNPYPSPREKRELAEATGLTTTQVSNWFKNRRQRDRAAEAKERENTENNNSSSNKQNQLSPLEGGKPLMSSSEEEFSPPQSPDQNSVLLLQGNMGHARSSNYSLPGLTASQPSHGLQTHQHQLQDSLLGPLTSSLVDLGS
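Six1/Eya2 binding was read as AlphaScreen signal after compounds were pinned into GST-Six1 plus His-tagged Eya2 (5X stock 250/500 nM) in pH 8.0 Tris/NaCl/TCEP buffer, beads added, then incubated 1 h, 37 C, dark.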
A number is an active result; 0 = inactive; ? = inconclusive; - = not tested or not shown; [ ] = another dose, or the depositor's remark. Unless noted, calls follow the shape of the dose curve; as a rule, active = well fitted inhibition curve with a large enough effect; inconclusive = small, poorly fitted or top-dose-only effect; inactive = no such curve, though single readings can be large or run the other way.

SMILES | CtBP-E1A inh | JMJD2A Tudor | G9a inh | BAZ2B inh | HP1b binding inh | Six1-Eya2 blk
COc1ccc(CNC(=O)c2ccc3c(c2)nc2n3CCCCC2)c(OC)c1 | - | 0 | 0 | 0 | 0 | -
CCOC(=O)[C@]12CCC=C1N(Cc1cccc3ccccc13)C(=O)[C@H](CC(=O)NCCCCc1ccccc1)C2 | 0 | - | - | - | - | 0
O=C(C(=O)N1CCN(c2ccccc2)CC1)c1c[nH]c2ccccc12 | 0 | 0 | 0 | ? | 0 | 0
O=C(c1ccc(Cl)cc1Cl)N1CCC(c2nc3c(nnn3Cc3ccco3)c(=O)[nH]2)CC1 | 0 | 0 | 45µM | 0 | 0 | 0
Cc1ccc(C2C(/C=C3/SC(=S)NC3=O)=C(c3cccs3)Oc3ccccc32)cc1 (stereo not drawn) | 0 | 35µM | 32µM | 25µM | ? | 0
O=C(NN1C(=O)c2ccccc2C1=O)C1C2CCCCC21 (stereo not drawn) | 0 | 0 | 2.8µM | 0 | 0 | 0
CC(C)CNC(=S)Nc1ccc(S(N)(=O)=O)cc1 | 0 | 0 | 40µM | 0 | 0 | 0
Cc1cc2c(c(=O)n1Cc1cccnc1)C(c1ccccc1)C(C#N)=C(N)O2 (stereo not drawn) | 0 | 0 | 0[2.33 µM] | 0 | 0 | 0
Cc1ccc(CCNC(=O)c2cc3sccc3n2Cc2ccc(Cl)cc2)cc1 | - | 0 | 0 | 0 | 0 | -
Cn1c(=O)[nH]c(=O)c2c1nc(SCC(=O)O)n2Cc1ccccc1 | - | 25µM | 22µM | 0 | ? | 0
COc1ccccc1NC(=O)CN1CCCN(S(=O)(=O)c2ccc(Br)cc2)CC1 | - | 0 | 0 | 0 | 0 | -
O=C1C=CC(=O)N1c1ccc(Nc2ccccc2)cc1 | ? | 50µM | - | - | ? | 0
CC(=Nc1ccccc1)C1=C(O)CCCC1=O | 0 | 25.1µM | ? | 0 | 0 | 0
COCCN=c1scc(-c2ccc3c(c2)NC(=O)CO3)n1/N=C(\C)c1ccc(O)cc1 | 0 | 22µM | - | 28µM | ? | ?
O=C(N/N=C/c1ccncc1)c1cccc(S(=O)(=O)Nc2ccc(Cl)cc2)c1 | 0 | 0[11.4 µM] | 0 | 20µM | 0 | 0
Cc1cc(C(=O)O)ccc1N/C=C1\CCCC(C)C1=O (stereo not drawn) | 0 | 0 | ? | 0 | 0 | 0
CNc1oc(-c2ccc(F)cc2)nc1S(=O)(=O)c1ccccc1 | 0 | 0 | 45µM | 0 | 0 | 0
O=C(N/N=C/c1ccc(O)c([N+](=O)[O-])c1)c1ccncc1 | 0 | 0 | - | 0 | 0 | 0
O=[N+]([O-])c1ccc(N2CCCCC2)cc1SCCO | 0 | 0 | ? | 0 | 0 | 0
CCOC(=O)c1ccc(N/C=C/C(=O)C(C)(C)C)cc1 | 0 | 0 | 0 | 0 | 0 | 0
S=c1[nH]nc(C2CCCCC2)n1/N=C/c1ccc(Br)s1 | 0 | 0 | 8.91µM | 0 | 0 | 0
COc1cc2c(cc1OC)C(=Cc1ccc(N(C)C)cc1)C=C2 | -78 | 10µM | - | - | 10µM | -71
COc1ccc(C(=O)Nc2ccc3oc(-c4ccc(OC)cc4)nc3c2)cc1 | - | 0 | 0 | 0 | 0 | -
CCNc1ncc2nc(-c3ccccc3)c(=O)n(-c3ccc(OC)cc3)c2n1 | - | - | 0[12.7 µM] | - | - | -
CS(=O)(=O)c1ccc(C(=O)OC2CCOC2=O)cc1[N+](=O)[O-] (stereo not drawn) | 0 | 0 | 50.1µM | 0 | 0 | 0
SMILES | CtBP-E1A inh | JMJD2A Tudor | G9a inh | BAZ2B inh | HP1b binding inh | Six1-Eya2 blk
CCOC(=O)N1CCN(Cc2ccccn2)CC1 | 0 | 0.79µM | 7.1µM | ? | 0 | 0
COc1ccc(N2C(=S)NC3N2C(=S)NC3(C)c2ccccc2)cc1 (stereo not drawn) | 0 | 0 | 28.2µM | ? | 0 | 0
Cc1nn(-c2ccccc2Cl)c(Cl)c1/C=N/Nc1cccc(C(=O)O)c1 | 0 | 0 | 8.9µM | ? | 0 | 0
COc1ccc(Br)cc1S(=O)(=O)NNC(=O)c1c(C)nc2ccccn12 | - | 0[11.4 µM] | 79µM | 0 | 0 | 0
O=C(CSCc1nc2scc(-c3cccs3)c2c(=O)[nH]1)Nc1ccccn1 | 0 | 0 | - | 0 | 0 | 0
CCC(C)NCCOc1ccc(C(C)(C)c2ccccc2)cc1 (stereo not drawn) | 0 | 2.8µM | 7.9µM | ? | ? | 0
CCSc1nc2c(cnn2-c2ccccc2)c(=O)n1N | 0 | 0 | 0 | 0 | 0 | 0
O=c1c2cn(Cc3ccc(F)cc3)c3ccc(F)cc3c-2nn1Cc1ccc(F)cc1 | 0 | 0 | 0 | 0 | 0 | 0
CCCC[C@]12Cc3cc(OC)c(OC)cc3C(O1)C1=C(O2)C(=O)c2ccccc2C1=O | - | - | - | 7.08µM | - | -
CC(=O)c1c(C)[nH]c(C(=O)OCC(=O)NCc2ccccc2)c1C | 0 | - | - | - | - | 0
CC1CCC2C(C1)c1sc(=O)[nH]c1SC2(C)C (stereo not drawn) | 0 | ? | 50µM | ? | 0 | 0
CCCNC(=O)c1ccccc1SCc1c(C)noc1C | 0 | 0 | 25.1µM | 79.4µM | 0 | 0
Cc1cccc(C)c1NC(=O)C(c1ccnc2ccccc12)n1c(=O)c(-c2ccccc2)nc2ccccc21 (stereo not drawn) | 0 | - | - | - | - | 0
COc1cccc(/C=N/NC(=O)c2ccoc2C)c1 | 0 | 0 | - | 0 | 0 | 0
COc1cccc(N2CCN(CC(=O)Nc3nnc(-c4ccccc4)s3)CC2)c1 | 0 | 89.1µM | 0 | ? | 0 | ?
COc1ccccc1C(=O)NCCC(=O)N(C)CC(=O)Nc1ccc(N2CCOCC2)cc1 | 0 | 0 | 44.7µM | 0 | 0 | 0
CC(=O)c1ccc(C(=O)N(Cc2cccnc2)c2nc3c(C)c(C)ccc3s2)cc1 | - | 0 | 0 | 0 | 0 | -
O=C1C(=O)N(CCN2CCOCC2)C(c2ccc(Cl)cc2)/C1=C(/O)c1ccc(S(=O)(=O)N2CCOCC2)cc1 (stereo not drawn) | 0 | 0 | 56µM | 0 | 0 | 0
CCc1n(CC(O)COCC2CC=CCC2)c2ccccc2[n+]1C (stereo not drawn) | 0 | ? | 50µM | 0 | 0 | 0
Cc1ccc(C(=O)CCC(=O)Nc2ncccc2O)cc1 | 0 | ? | 0 | 79.4µM | 0 | 0
CCc1ccc(C(=O)NC(=S)Nc2ccc3c(c2)OCCO3)cc1 | 0 | ? | ? | ? | ? | 0
Cc1cccn2c(=O)c3cc(C#N)c(=NC(=O)c4cccs4)n(CC(C)C)c3nc12 | 0 | 0 | 0 | 0 | 0 | 0
COc1ccccc1NC1=C(N2CCCCC2)C(=O)c2ccccc2C1=O | ? | 40µM | 6.3µM | 32µM | ? | ?
Nc1ccc2[nH]c(=S)[nH]c2c1 | 0 | 0 | - | - | 0 | 0
O=C(O)c1cccc(Nc2ccncc2[N+](=O)[O-])c1 | 0 | 20µM | 0 | 0 | 0 | 0
CS(=O)(=O)Nc1ccc(C(=O)NCCSc2ccc(Cl)cc2)cc1 | 0 | 0 | 0 | 0 | 0 | 0
COc1cccc(CSc2nc3ccncc3[nH]2)c1 | 0 | 0 | 0 | 0 | 0 | 0
Cn1nccc1C(=O)Nc1sc2c(c1C(N)=O)CCCC2 | 0 | 0 | 0 | 0 | 0 | 0
CNc1nc(C(=O)O)nc(N2CCOCC2)n1 | ? | 4.5µM | 5.6µM | 11µM | 0 | ?
